# Source: PubChem BioAssay (NCI)
# About 83,000 compounds went through this panel and 20% of them were active in at least one assay; those are over-represented in the sample as a whole.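 Results are percent growth after 48 hours of single-concentration exposure. 100 means growth as in untreated cells, lower positive values show inhibition; negative values down to -100 show cell death.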 Calls of active or inactive are those of the source. The calls were made as follows: active = growth percent below 10; inactive = the rest.
# System: HL-60(TB) leukemia
# Assay: NCI-60 one-dose screen, 48 h (100 = growth as untreated, 0 = no growth, -100 = all killed)
# Conditions: 10 µM unless noted
row,Compound,growth
1,COC(=O)[C@@H](C)C[C@H](Cc1ccccc1)NC(=O)c1nc([C@@H](C[C@H](C(C)C)N(C)C(=O)[C@@H](NC(=O)[C@H]2CCCCN2C)C(C)C)OC(C)=O)sc1C(C)C,-45.5% (active)
2,CCCC(C)C1(CC)C(=O)NC(=O)N(C)C1=O (stereo not drawn),94.8% (inactive)
3,C=CCCCCCCCCC(=O)[O-].C=CCCCCCCCCC(=O)[O-].[Zn+2],95.1% (inactive)
4,COc1ccc(C(O)(C(=O)O)c2ccc(OC)cc2)cc1,96.9% (inactive)
5,Nc1c(F)cc(-c2nc3cc(F)ccc3[se]2)cc1F,83.5% (inactive)
6,CC(=O)O[C@@H]1CC[C@]2(C)[C@H]3CC[C@]4(C)C(=O)CC[C@H]4[C@@H]3C[C@@H]3SC(N)=N[C@@]32C1,44.5% (inactive)
7,CCCCNC(c1ccc(Cl)cc1)C(O)c1ccc(Cl)cc1 (stereo not drawn),19.6% (inactive)
8,CCOC(=O)[C@@H](C)C[C@H](Cc1ccccc1)NC(=O)c1csc([C@@H](C[C@H](C(C)C)N(C)C(=O)[C@H](CC)NC(=O)[C@H]2CCCCN2C)OC(C)=O)n1,-26.4% (active)
9,C[Se]C(=O)c1ccccc1OC(C)=O,32.8% (inactive)
10,ClC1=C(Cl)C(Cl)(C2(Cl)C(Cl)=C(Cl)C(Cl)=C2Cl)C(Cl)=C1Cl,-36.3% (active)
11,CN[C@@]1(c2ccccc2Cl)CCCC[C@@H]1NCC1CCCO1 (stereo partly drawn),99.9% (inactive)
12,COc1cc2c(cc1OCc1ccccc1)C(CC(C)C)=[N+](C)CC2,73% (inactive)
13,CC(=O)O[C@H]1CC[C@H]2[C@@H]3CC=C4c5nc(-c6ccccc6)sc5CC[C@]4(C)[C@H]3CC[C@]12C,82.1% (inactive)
14,N#CC1(c2ccccc2)CCN(Cc2ccccc2)CC1,102% (inactive)
15,COc1ccc(/C=C\c2cc(OC)c(OC)c(OC)c2)cc1OCC(=O)Nc1nc2ccc(OC(F)(F)F)cc2s1,52.3% (inactive)
16,CC(C)(C)C(=O)OCOP(=O)(NCc1ccccc1)C1CCCN(O)C1=O (stereo not drawn),52.2% (inactive)
17,CC(=O)Nc1ccc(NC(=O)c2ccc([As](O)O)cc2)cc1,44.5% (inactive)

row,Compound,growth
1,O[C@H](CN1CC1)[C@@H](O)CN1CC1,30.7% (inactive)
2,Cc1cc(C)c(CBr)c(C)c1,59.7% (inactive)
3,CCOP1(=O)CC(C)=C(Cl)C(P(=O)(OCC)OCC)C1 (stereo not drawn),107% (inactive)
4,C=C1[C@@H](C)[C@H]2[C@H](Cc3ccccc3)NC(=O)[C@]23[C@@H](O)/C=C/[C@@](C)(O)C(=O)[C@@H](C)C/C=C/[C@H]3[C@@H]1O,73.4% (inactive)
5,NC(=O)C(Br)c1ccccc1 (stereo not drawn),97.7% (inactive)
6,CCC(=O)Nc1ccc(Cl)c(Cl)c1,92.4% (inactive)
7,CC[C@H](C)[C@@H]1OC(=O)C(C)(C)[C@H](O)[C@H](Cc2ccccc2)OC(=O)[C@H](C(C)C)OC(=O)[C@@H](NC(=O)c2cccc(NC=O)c2O)[C@@H](C)OC1=O,60% (inactive)
8,NC(=S)c1cn(C2OC(CO)C(O)C2O)c2ncnc(N)c12 (stereo not drawn),-72.9% (active)
9,Nc1ncnc2n[nH]nc12,83.5% (inactive)
10,COc1cc(/C=C/[N+](=O)[O-])cc(OC)c1,-20.3% (active)
11,Brc1ccc2c(c1)c(-c1nc(-c3c[nH]c4ncccc34)cs1)cn2CCN1CCOCC1,71% (inactive)
12,O=C1C(Cl)=C(N2CCOCC2)C(=O)c2ccccc21,-36.6% (active)
13,CC1=C(CCCNS(C)(=O)=O)C2=C(C)C3(CC3)[C@@](C)(O)C(=O)C2=C1,14% (inactive)
14,CCN(CCO)C(Cc1ccccc1)c1ccccc1 (stereo not drawn),111% (inactive)
15,CCCCC1(CCC)C(=O)NC(=S)NC1=O,95.5% (inactive)
16,CC[C@H](C)[C@H](NC(=O)[C@H]1CCCCN1C)C(=O)N(C)[C@H](CC(=O)c1nc(C(=O)N[C@@H](Cc2ccccc2)C[C@H](C)C(=O)O)cs1)C(C)C,-7.69% (active)
